Five compounds from PubChem BioAssay can be followed below.

Structures are written as SMILES. Active and inactive are the calls of the source.

Test [1] in a line: small molecules captured by biotinylated probe aFSTL3 – biochemical, small-molecule microarray, fluorescence 635/667, stem cell growth factor project, primary screen (AID 1064).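 Also: measures binding of the biotinylated anti-FSTL3 antibody to printed compounds.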 Conditions: higher = more signal.
The nature of test [2]: binders from COS7 lysate, DM2A8 probe, primary screen, torsin A project, cell lysate, small-molecule microarray, fluorescence 635/667 (AID 1065). The note with it: higher = more signal, COS7 lysate expressing mutant human TOR1A.
The nature of test [3]: small molecules captured by biotinylated probe aFGF2 – biochemical, small-molecule microarray, fluorescence 635/667, stem cell growth factor project, primary screen (AID 1067).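 Also: measures binding of biotinylated aFGF2 protein to printed compounds on slides; z-score merges feature fluorescence and signal-to-noise across triplicate slides.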 The note with it: higher = more signal.
The nature of test [4]: small molecules captured by biotinylated probe aFGF10 – biochemical, small-molecule microarray, fluorescence 635/667, stem cell growth factor project, primary screen (AID 1071).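 Also: score merges 667 nm spot intensity and signal to noise from triplicate slides.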 Conditions: higher = more signal.
In test [5] the target is Neurogenic locus notch homolog protein 2 (Homo sapiens) (UniProt Q04721). The test is described as follows: small molecules binding Notch2 protein – biochemical, small-molecule microarray, 635 nm fluorescence, stem cell growth factors, primary screen (AID 1073). Conditions: higher = more signal.
Chain of Neurogenic locus notch homolog protein 2 (Homo sapiens) (Q04721 whole entry, looked up, canonical isoform): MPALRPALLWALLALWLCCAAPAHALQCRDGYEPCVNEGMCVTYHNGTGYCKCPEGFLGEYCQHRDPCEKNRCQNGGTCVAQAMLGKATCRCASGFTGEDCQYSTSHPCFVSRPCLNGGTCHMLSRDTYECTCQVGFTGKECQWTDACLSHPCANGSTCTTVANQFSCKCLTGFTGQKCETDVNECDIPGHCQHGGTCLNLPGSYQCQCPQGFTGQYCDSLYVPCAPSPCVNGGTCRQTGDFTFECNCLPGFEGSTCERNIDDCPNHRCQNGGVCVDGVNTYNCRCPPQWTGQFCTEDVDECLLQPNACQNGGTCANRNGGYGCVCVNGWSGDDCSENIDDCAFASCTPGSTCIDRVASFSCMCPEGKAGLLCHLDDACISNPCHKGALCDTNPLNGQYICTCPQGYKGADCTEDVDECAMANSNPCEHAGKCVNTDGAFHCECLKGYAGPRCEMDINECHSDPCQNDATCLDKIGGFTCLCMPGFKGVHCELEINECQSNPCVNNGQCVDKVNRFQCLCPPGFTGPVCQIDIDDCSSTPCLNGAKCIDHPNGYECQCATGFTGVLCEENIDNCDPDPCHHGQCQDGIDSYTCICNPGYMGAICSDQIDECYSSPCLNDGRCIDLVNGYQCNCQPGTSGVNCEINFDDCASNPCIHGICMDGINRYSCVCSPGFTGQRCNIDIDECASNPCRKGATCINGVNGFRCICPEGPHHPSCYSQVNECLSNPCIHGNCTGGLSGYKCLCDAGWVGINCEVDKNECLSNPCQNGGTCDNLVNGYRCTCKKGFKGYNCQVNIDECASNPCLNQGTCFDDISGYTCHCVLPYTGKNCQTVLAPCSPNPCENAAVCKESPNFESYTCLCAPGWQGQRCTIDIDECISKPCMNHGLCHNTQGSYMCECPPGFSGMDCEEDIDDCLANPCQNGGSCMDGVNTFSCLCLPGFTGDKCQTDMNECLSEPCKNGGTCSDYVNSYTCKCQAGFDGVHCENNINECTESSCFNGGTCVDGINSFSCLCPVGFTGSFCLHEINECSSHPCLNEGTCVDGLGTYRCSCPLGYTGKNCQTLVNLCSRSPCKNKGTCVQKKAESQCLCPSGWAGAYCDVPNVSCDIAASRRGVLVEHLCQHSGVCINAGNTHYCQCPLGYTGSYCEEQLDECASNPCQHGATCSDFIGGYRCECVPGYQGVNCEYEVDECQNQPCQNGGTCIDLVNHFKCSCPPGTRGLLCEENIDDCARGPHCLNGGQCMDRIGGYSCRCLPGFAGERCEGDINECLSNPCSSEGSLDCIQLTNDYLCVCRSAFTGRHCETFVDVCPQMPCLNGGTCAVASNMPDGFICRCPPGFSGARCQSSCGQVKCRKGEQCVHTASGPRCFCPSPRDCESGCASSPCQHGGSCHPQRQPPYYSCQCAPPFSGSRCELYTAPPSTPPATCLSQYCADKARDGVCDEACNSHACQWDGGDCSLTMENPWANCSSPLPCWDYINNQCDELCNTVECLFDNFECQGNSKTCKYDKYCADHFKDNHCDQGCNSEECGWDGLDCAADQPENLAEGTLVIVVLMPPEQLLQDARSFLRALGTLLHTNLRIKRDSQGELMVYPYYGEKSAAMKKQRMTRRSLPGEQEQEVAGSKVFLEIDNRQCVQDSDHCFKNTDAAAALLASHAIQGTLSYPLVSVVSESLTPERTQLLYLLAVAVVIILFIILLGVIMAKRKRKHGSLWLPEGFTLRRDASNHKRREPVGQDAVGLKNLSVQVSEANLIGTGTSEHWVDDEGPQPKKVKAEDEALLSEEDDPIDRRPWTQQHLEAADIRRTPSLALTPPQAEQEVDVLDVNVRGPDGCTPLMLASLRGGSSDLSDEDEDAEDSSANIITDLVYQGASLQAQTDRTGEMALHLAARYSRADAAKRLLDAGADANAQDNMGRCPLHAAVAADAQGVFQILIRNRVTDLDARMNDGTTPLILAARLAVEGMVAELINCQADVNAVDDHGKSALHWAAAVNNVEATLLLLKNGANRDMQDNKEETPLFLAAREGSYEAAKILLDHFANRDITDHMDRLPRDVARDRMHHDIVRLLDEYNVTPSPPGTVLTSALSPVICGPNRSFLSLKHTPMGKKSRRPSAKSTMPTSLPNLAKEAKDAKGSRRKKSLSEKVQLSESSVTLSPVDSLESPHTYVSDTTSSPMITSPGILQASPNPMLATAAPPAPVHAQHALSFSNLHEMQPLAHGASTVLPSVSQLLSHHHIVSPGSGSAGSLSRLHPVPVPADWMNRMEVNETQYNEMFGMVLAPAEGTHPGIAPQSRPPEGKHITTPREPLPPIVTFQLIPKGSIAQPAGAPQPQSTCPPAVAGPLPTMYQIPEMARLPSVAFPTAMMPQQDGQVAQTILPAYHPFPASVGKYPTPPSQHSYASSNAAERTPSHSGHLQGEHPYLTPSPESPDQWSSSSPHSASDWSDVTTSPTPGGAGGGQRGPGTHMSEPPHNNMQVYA
For test [6], the target named is Pro-neuregulin-1, membrane-bound isoform (Homo sapiens) (UniProt Q02297). The test is described as follows: small molecules binding neuregulin-1 protein – biochemical, small-molecule microarray, fluorescence 635/667, psychiatric disease protein project, primary screen (AID 1075).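 Also: score combines 667 nm spot fluorescence with signal to noise.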 The note with it: NRG1 binding, 635 nm fluorescence, higher = more signal.
Chain of Pro-neuregulin-1, membrane-bound isoform (Homo sapiens) (Q02297 whole entry, looked up, the tested form may be a part, canonical isoform): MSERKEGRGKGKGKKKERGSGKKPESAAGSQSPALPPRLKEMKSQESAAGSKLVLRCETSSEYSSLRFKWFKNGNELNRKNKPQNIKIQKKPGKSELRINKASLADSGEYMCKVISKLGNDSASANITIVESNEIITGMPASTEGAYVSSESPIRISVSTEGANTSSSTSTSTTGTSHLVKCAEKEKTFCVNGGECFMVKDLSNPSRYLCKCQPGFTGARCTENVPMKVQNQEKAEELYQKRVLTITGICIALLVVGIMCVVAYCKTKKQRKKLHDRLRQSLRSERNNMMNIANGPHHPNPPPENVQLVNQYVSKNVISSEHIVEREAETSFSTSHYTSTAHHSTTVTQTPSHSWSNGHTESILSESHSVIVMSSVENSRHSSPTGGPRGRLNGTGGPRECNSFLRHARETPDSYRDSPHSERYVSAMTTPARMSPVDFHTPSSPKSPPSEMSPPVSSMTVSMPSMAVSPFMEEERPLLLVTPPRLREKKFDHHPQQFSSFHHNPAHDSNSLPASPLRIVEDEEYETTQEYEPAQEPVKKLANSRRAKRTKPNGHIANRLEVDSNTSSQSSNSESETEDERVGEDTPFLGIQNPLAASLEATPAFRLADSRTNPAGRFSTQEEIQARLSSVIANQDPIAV
Test [7] has as its system Neuregulin-1 EGF-like domain. The test is described as follows: small molecules binding NRG1 EGF domain – biochemical, small-molecule microarray, 635 nm fluorescence, primary screen (AID 1081).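 Also: binding of the protein to compounds printed on small-molecule microarray slides.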 Conditions: higher = more signal.
The nature of test [8]: FRG1 expression reporter modulators in myotubes – cell-based, C2C12 myotubes, firefly/Renilla luciferase, luminescence, FRG1 inhibition for FSHD, primary screen (AID 1084). The note with it: FRG1 promoter luciferase, higher = more signal, called active from +8 up or from −8 down.
Test [9] in a line: small molecules captured by biotinylated probe aFST – biochemical, small-molecule microarray, fluorescence 635/667, stem cell growth factor project, primary screen (AID 1086).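 Also: score merges 667 nm fluorescence with signal-to-noise of each printed compound spot.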 Conditions: higher = more signal.
The nature of test [10]: binders of probe aHhip on microarray, primary screen, stem cell growth factor project, biochemical, small-molecule microarray, fluorescence 635/667 (AID 1087).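 Also: score merges spot fluorescence at 667nm with spot signal to noise ratio.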 Conditions: higher = more signal.
Test [11] relates to PRMT1 (protein arginine N-methyltransferase 1). The test is described as follows: small molecules binding arginine methyltransferase PRMT1 – biochemical, small-molecule microarray, 635 nm fluorescence, primary screen (AID 1088).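 Also: binding of Prmt1 protein to compounds spotted on small-molecule microarray slides.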 The note with it: higher = more signal.
Test [12] can be described thus: growth effects on S. cerevisiae YJM789 – YJM789 clinical isolate, OD600, 24 h, basal, primary screen (AID 1089).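 Also: growth of clinical yeast isolate S. cerevisiae YJM 789 seeded 1000 cells per well; test concentration not given here.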 Conditions: higher = more signal, called active from +8 up or from −8 down.
Test [13] in a line: S. pombe growth modifiers, basal conditions – strain 972, OD600, 24 h, no modulator, primary screen (AID 1090).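 Also: basal condition with compound alone and no growth modifier present; test concentration not given here.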 Conditions: S. pombe 972 growth, higher = more signal, called active from +8 up or from −8 down.
Test [14] in a line: budding yeast growth modifiers under rapamycin – strain BY4716, OD600, 96 h, primary screen (AID 1091). Also: test concentration not given here. Conditions: S. cerevisiae BY4716 + rapamycin, higher = more signal, called active from +8 up or from −8 down.
Test [15] has as its target Torsin-1A-interacting protein 2 (Homo sapiens) (UniProt Q8NFQ8). Nature of the test: small molecules binding lysate-expressed LULL1 – cell lysate, human LULL1 lysate, 635/667 nm fluorescence, primary screen (AID 1092).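 Also: probe is lysate of COS7 cells overexpressing human LULL1; score merges per-feature 667 nm fluorescence with signal-to-noise.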 Conditions: small-molecule microarray, hLULL1 lysate binding, 635 nm fluorescence; higher = more signal.
The nature of test [16]: optical density change of DRC41 E. coli – strain DRC41, OD650, 24 h, E. coli filamentation project, primary screen (AID 1093).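 Also: MC1000 strain lacking acrAB efflux and sulA so SOS filamentation is blocked; test concentration not given here.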 Conditions: E. coli DRC41 growth, higher = more signal, called active from +8 up or from −8 down.
Test [17] in a line: probe aLefty2 binding to arrayed compounds – biochemical, biotinylated probe, 635/667 nm fluorescence, primary screen (AID 1094).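 Also: score merges spot fluorescence near 667 nm with spot signal-to-noise ratio.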 Conditions: small-molecule microarray, higher = more signal.
The test system of test [18] is Noggin (protein binding on small-molecule microarray). Nature of the test: small molecules binding Noggin protein – biochemical, 635/667 nm fluorescence, primary screen (AID 1095).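 Also: score merges 667 nm feature fluorescence with signal to noise over triplicate slides.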 Conditions: 635 nm fluorescence, higher = more signal.
The target in test [19] is Neurogenic locus notch homolog protein 3 (Homo sapiens) (UniProt Q9UM47). Nature of the test: small molecules binding NOTCH3 protein – biochemical, 635/667 nm fluorescence, primary screen (AID 1096). The note with it: small-molecule microarray, 635 nm fluorescence, higher = more signal.
Test [20] is described as follows: probe aEGFR binding to arrayed compounds – biochemical, biotinylated probe, 635/667 nm fluorescence, primary screen (AID 1097).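 Also: probe is a biotinylated anti-EGFR antibody binding compounds printed on slides; score combines fluorescence near 667 nm and signal to noise of each spot.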 Conditions: small-molecule microarray, higher = more signal.

Chain of Torsin-1A-interacting protein 2 (Homo sapiens) (Q8NFQ8 whole entry, looked up): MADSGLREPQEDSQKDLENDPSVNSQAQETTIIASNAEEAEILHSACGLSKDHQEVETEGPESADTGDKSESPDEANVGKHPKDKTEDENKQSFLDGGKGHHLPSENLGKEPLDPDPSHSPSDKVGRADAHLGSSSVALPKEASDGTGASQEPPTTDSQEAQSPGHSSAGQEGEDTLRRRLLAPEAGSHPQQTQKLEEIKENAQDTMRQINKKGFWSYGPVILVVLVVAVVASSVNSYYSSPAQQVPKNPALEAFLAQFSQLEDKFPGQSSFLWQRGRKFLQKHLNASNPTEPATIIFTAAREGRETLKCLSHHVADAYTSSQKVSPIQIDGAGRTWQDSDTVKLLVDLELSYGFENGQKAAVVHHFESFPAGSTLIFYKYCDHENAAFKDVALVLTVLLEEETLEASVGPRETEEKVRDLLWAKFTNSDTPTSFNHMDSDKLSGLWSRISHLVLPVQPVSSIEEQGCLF

On to `O=C(CS)NCCCCCNC(=O)[C@H]1C[C@H]2C(=O)N[C@@H](Cc3ccccc3)C(=O)N2[C@H]1c1ccc(O)cc1`, for which the composite z-score in test [1] is 0.593; in test [2], 0.395; in test [3], -0.0176; in test [4], 0.645; in [5], 1.02; in test [6], 0.541. The composite z-score in test [7] is 1.23; in test [9], 0.446; in test [10], -0.0919; in test [11], 1.54; in test [15], 2.18; in test [17], -0.107. The composite z-score in test [18] worked out at 1.48; in test [19], 0.781; in test [20], 0.178. Besides, the z-score is 0.658 (inactive) in [8]; 0.662 (inactive) in test [12]; -0.982 (inactive) in test [13]; 1.86 (inactive) in [14]; 1.12 (inactive) in [16].

As for `CC(C)[Si]1(C(C)C)O[C@@H](c2ccccc2)c2cc(C3CC3)nc(-c3ccc(Oc4ccccc4)cc3)c21`, the composite z-score in test [1] is 0.0382; in [2], 0.0357; in test [3], -0.119; in test [4], -0.772; in test [5] it was -0.304; in test [6] it was -0.46. Further, the composite z-score in test [7] is -0.985; in [9], -0.148; in test [10], -0.0074; in test [11], -0.63; in test [15], 0.369; in test [17], -0.142. For the same compound, the composite z-score in [18] is -0.101; in test [19] it was -1.22; in test [20], -0.169. Also, the z-score was -0.895 (inactive) in [8]; 0.995 (inactive) in [12]; -0.808 (inactive) in test [13]; 1.21 (inactive) in test [14]; 1.94 (inactive) in [16].

As to `C[N+](C)(C)CCCCNC(=O)[C@H]1C[C@H]2C(=O)NCC(=O)N2[C@H]1c1cccc(OCCO)c1`, the composite z-score is -0.514 in [1]; 2.35 in [2]; -0.0375 in test [3]; 1.15 in [4]; 0.0841 in test [5]; 0.309 in test [6]. The composite z-score in test [7] was 1.43; in [9], 0.533; in [10] it was 0.245; in test [11], 1.54; in test [15] it was 0.57; in test [17] it was -0.0463. The figures for the composite z-score in test [18], in [19] and in test [20] were 1.91, 1.05 and 0.0717, respectively. The z-score is 1.73 (inactive) in test [8]; -0.138 (inactive) in [12]; 0.0073 (inactive) in test [13]; -1.66 (inactive) in [14]; -0.271 (inactive) in test [16].

In the case of `CCC(=O)[C@]12O[C@@]3([C@@H]4C(=O)OCC[C@@H]41)N(Cc1ccccc1)C(C)=C(C(=O)OC)[C@@H](c1ccccc1)N3C2=O`, the composite z-score in test [1] was 0.232; in test [2] it was -0.289; in test [3] it was -0.163; in test [4], -0.133; in test [5], -0.333; in test [6], -0.0829. Further, the composite z-score was -0.814 in test [7]; -0.348 in test [9]; -0.134 in test [10]; 0.131 in test [11]; -0.417 in test [15]; -0.143 in test [17]. The composite z-score in test [18] was -1.66; in test [19] it was -0.406; in [20] it was -0.246. Moreover, the z-score in test [8] is -0.0144 (inactive); in test [12] it was -0.641 (inactive); in test [13], -1.16 (inactive); in test [14] it was -1.17 (inactive); in test [16], 0.151 (inactive).

On to `COCCOC(=O)N1C(=O)[C@@]2(c3cc(C#CCCO)ccc31)[C@H](c1ccc(OCCO)cc1)N1[C@H](c3ccccc3)[C@H](c3ccccc3)OC(=O)[C@H]1[C@@H]2C(=O)NC[C@H](O)c1ccccc1`, for which the composite z-score in test [1] is -0.484; in test [2], 1.04; in [3] it was -0.0628; in test [4], 0.889; in test [5] it was 1.4; in [6], 1.12. Besides, the composite z-score in test [7] is 1.25; in [9], 0.788; in test [10], 0.152; in test [11], 1.54; in test [15] it was 2.54; in test [17], -0.116. Moreover, the composite z-score was 1.6 in [18], 1.07 in [19] and -0.0286 in [20]. Moreover, the z-score in test [8] is 0.504 (inactive); in [12], 1.99 (inactive); in test [13] it was 1.98 (inactive); in [14], 5.45 (inactive); in [16], 1.3 (inactive).
